# The list is not random: actives were taken first. Their share in the collection is about 7%.
# IL1B secr inh: blocks inflammasome-driven IL-1 beta release. activity change, % at 57.5 µM. 360,000 tested, 4.7% active. THP-1 LPS/ATP IL-1B secretion, AlphaLISA, 16 h; active compounds read low; in the data active means activity change below about -50%; inconclusive means mostly about -30% to -49%
#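 THP-1 cells pretreated 1 hr with compounds (up to 57.5 uM final), then stimulated with LPS (250 ng/mL final) plus ATP (1.25 mM final); secreted IL-1B measured by AlphaLISA after 16 hr, decreased signal indicating inhibition.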
# ATXN viability: cell viability loss in ATXN counter-screen | S2 cells (HEK-293 line with an ATXN2-luciferase reporter) viability, CellTiter-Fluor protease fluorescence, 24 h | Potency, µM (series often up to 56.7 µM), actives largely listed as cytotoxic | 400,000 tested, 0.49% active; further: nearly all actives have a fitted effect of over 40% in size
# ATXN2 expr inh: inhibitors of ATXN2 expression. HEK-293 ATXN2-luciferase reporter, luminescence, 24 h. 360,000 tested, 0.72% active. AID 1745845. Potency, µM (top dose mostly 57 µM), actives largely listed as inhibitors; further: nearly all actives have a fitted effect of over 55% in size
#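 qHTS (up to 57 uM final) was run with 24 h compound exposure of reporter cells at 37 °C. Each well was multiplexed: SteadyGlo luminescence measured ATXN2-luciferase expression after a fluorogenic Gly-Phe-AFC viability readout (25 uM final).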
# Integrin act MD: activators of alpha7 integrin expression for muscular dystrophy; AID 624291; Potency, µM (titrated, usually from 38.3 µM), hits mostly activators; alpha7betagal myoblasts, beta-gal FDG fluorescence, 48 h; 350,000 tested, 0.064% active; further: nearly all actives have a fitted effect of over 60% in size
#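 alpha7betagal+/- myoblasts (passage 13, 250/well) treated 48 h at 37C with compounds at 1:260 dilution of DMSO stock. Lysed, then beta-galactosidase activity read as FDG fluorescence (ex 480/em 540) after 30 min, with pre-read for autofluorescence.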
# DRD3 antagonist: D3 dopamine receptor (human) antagonism | P35462 | 360,000 tested, 2.5% active | AID 652054 | D3R cells, DiscoveRx beta-arrestin luminescence, antagonist mode; active compounds read low | max response, negative = inhibition, %; in the data active means max response below about -50%; inconclusive means no clear call, values can overlap the other calls
# Target sequence (P35462 whole entry, looked up): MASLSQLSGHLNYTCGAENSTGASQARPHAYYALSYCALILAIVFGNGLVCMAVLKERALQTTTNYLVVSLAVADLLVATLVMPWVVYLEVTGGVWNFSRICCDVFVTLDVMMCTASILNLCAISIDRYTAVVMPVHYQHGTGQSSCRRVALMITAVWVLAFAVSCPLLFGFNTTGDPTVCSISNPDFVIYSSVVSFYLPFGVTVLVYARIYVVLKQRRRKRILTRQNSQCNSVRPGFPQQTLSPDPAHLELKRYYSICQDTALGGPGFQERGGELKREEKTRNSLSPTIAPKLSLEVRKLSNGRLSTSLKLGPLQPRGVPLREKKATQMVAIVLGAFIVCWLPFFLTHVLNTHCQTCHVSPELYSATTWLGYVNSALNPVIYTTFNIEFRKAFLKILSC
#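 Cells expressing the human receptor were seeded at 1500 cells/well, incubated overnight at 37 degrees C in 5% CO2, then exposed to library compounds with dopamine controls for 90 minutes at 37 degrees C before luminescent detection.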
# D3 ag: agonists of human D3 dopamine receptor | P35462 | D3R DiscoveRx beta-arrestin cells, luminescence, 90 min | max activation, % | 410,000 tested, 0.58% active | AID 652048; in the data active means max activation above about 30%
#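 Cells at 1500/well, incubated overnight, then treated with pinned compounds (dopamine as control) for 90 min at 37 degrees C. DiscoveRx reagent added for 30 - 60 minutes at room temperature; luminescence read.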
# Hits are given with their value; . = inactive; ? = inconclusive; / = no result given; [ ] = another dose, or the depositor's remark. Unless noted, the call rests on the fitted dose curve; in most records, active means well fitted curve in the direction sought with a large enough effect; inconclusive means small, poorly fitted or top-dose-only effect, or another doubt; inactive means no such curve, though single readings can be large; an effect the other way counts as inactive or inconclusive.
SMILES,IL1B secr inh,ATXN viability,ATXN2 expr inh,Integrin act MD,DRD3 antagonist,D3 ag
O=C(Nc1nc2ccc(Cl)cc2s1)C1CC1,.,.,.,.,.,.
COC(=O)c1c(NC(=O)c2ccc(C)cc2)sc(Cc2ccccc2)c1C,.,.,.,.,-65,.
COc1ccc(C)cc1Nc1nc(N)c2ccccc2n1,-93,.,.,?,.,.
CC1CCCCC1NC(=O)NC(=O)CCl (stereo not drawn),-96,.,.,.,.,.
CCN(CC)CCN(CC(=O)Nc1c(C)cc(C)cc1C)C(=O)c1ccccc1,-68,.,.,.,.,.
CC1CCCCN1CCCNc1ccc(C(CC(N)=O)NC(=O)Cc2ccc(Br)cc2)cc1[N+](=O)[O-] (stereo not drawn),.,?,.,.,-52,.
O=C(C1CCN(S(=O)(=O)c2cc(Cl)ccc2Cl)CC1)N1CCCC1,.,.,.,.,.,.
COC(=O)c1ccc(CN2CCCCC2)cc1,.,.,/,.,-56,.
Cn1c(=O)n(Cc2ccc(Br)cc2)c2ccccc21,-108,/,/,.,.,.
OC(CCCN1CCC(O)(c2ccc(Cl)cc2)CC1)c1ccc(F)cc1 (stereo not drawn),?,.,.,/,-114,.
COc1cccc(C(c2nnnn2C(C)(C)C)N2CCN(C/C=C/c3ccccc3)CC2)c1OC (stereo not drawn),.,?,.,/,-102,.
CC1(c2ccccc2)NC(=O)N(CC(=O)NNC(=O)c2ccccc2F)C1=O (stereo not drawn),.,.,.,.,.,.
Cc1ccc(Cn2ccc(NC(=O)c3noc4c3CCc3ccccc3-4)n2)cc1,.,.,.,.,.,.
CC1CN(CCC(=O)Nc2ccccc2F)CC(C)O1 (stereo not drawn),.,.,/,.,.,.
Cc1cc2c(cc1S(=O)(=O)N1CCc3ccccc31)NC(=O)CO2,-78.5,.,.[11.3 µM],.,.,.
COc1cc(OC)cc(C2=Cc3ccc(OC)cc3C(CC(C)=O)N2c2ccc(C#CC3(N)CCCCC3)cc2)c1 (stereo not drawn),.,18µM,.,/,.,.
COc1ccc(O)c(C(=O)c2cnc3nc4ccccc4n3c2)c1,.,.,.,.,.,.
COc1ccc(Nc2nc(N3CCOCC3)nc(N3CCOCC3)n2)cc1Cl,-58,.,.,.,.,.
Cc1ccccc1NC(=O)c1cc(S(=O)(=O)c2ccccc2)ccc1Cl,.,.,.,.,-52,.
O=C(CSc1nnc(CNC(=O)c2ccccc2)o1)NCCc1ccccc1,.,.,.,?,-68.2,.
O=[N+]([O-])c1ccccc1OCC(O)CN1CCN(CC(O)COc2ccccc2[N+](=O)[O-])CC1 (stereo not drawn),.,?,/,?,-93,.
CCOc1ccc(OCC)c(NS(=O)(=O)c2ccc3c(c2)CCN3C(=O)C2CCC2)c1,.,.,.,.,.,.
CCCCOC(=O)NC1CCc2cc(OC)c(OC)c(OC)c2-c2ccc(SC)c(=O)cc21 (stereo not drawn),.,0.038µM,.,.,.,.
Cc1ccc(C2C3=C(NCCN=C3c3ccccc3)C(=O)N2c2ccccc2)cc1 (stereo not drawn),-63,?,?,.,.,.
Cc1ccccc1OCC(=O)N/N=C/c1cc2ccccc2nc1Cl,.,.,.,.,.,.
SMILES,IL1B secr inh,ATXN viability,ATXN2 expr inh,Integrin act MD,DRD3 antagonist,D3 ag
COc1cc(/C=C2/SC(=S)NC2=O)ccc1OS(=O)(=O)c1ccc(C)cc1,-53.0,.,.[11.3 µM],.,.,.
CC(C)NC(=O)C(c1ccccc1)N1Cc2ccccc2C1=O (stereo not drawn),/,/,/,/,/,.
CCCc1ccc(Oc2c(-c3ccc(O)c(C)c3O)n[nH]c2C)cc1,.,?,.,.,-81,.
COc1ccc(C2=NN(C(=O)COC(=O)c3ccc(S(C)(=O)=O)c([N+](=O)[O-])c3)C(c3ccco3)C2)cc1 (stereo not drawn),-100,/,?,.,-56,.
CCOC(=O)c1cccc(NC(=O)/C=C/c2ccc3c(c2)OCO3)c1,-89.5,.,?,.,.,.
C#CCOCCOCCOCCNc1nc(N2CCN(C(=O)CCCCCCCCCCNC(=O)[C@@H](CCC(=O)O)n3cc(CCCCCN)nn3)CC2)nc(N2CCN(C(=O)CCCCCCCCCCNC(=O)[C@H]([C@@H](C)CC)n3cc(CCCCCN)nn3)CC2)n1,-95,?,.,.,.,35
CCc1ccc(NC(=O)Cn2c(=O)nc(-c3ccccc3F)c3cc(Cl)ccc32)cc1,/,/,/,/,/,.
